In the library only some 1.3% were active in any assay of this set; here they are far more common.
S1P2 agonist = activates the human S1P2 receptor. O95136. AID 729. S1P2-expressing cell line, agonist reporter read-out. actives 0.46% (n = 97,000). activation, % at 4.5 µM; in the data active means activation above about 16%;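 further: 0% = vehicle low control and 100% = maximal reference agonist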
S1P2 antag = blocks the human S1P2 receptor; actives 0.21% (n = 97,000); AID 736; O95136; cell-based S1P2 antagonist assay, inhibition at 5 uM; inhibition, % at 5 µM; in the data active means inhibition above about 45%;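 further: CRE beta-lactamase reporter cells expressing human S1P2 stimulated with S1P; 0% = agonist at EC80 alone and 100% = agonist plus reference antagonist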
GALR2 agonist = GALR2 (human) receptor agonism | GALR2-expressing cells, agonist activation read-out | activation, % (test concentration not listed) | actives 0.48% (n = 140,000); in the data active means activation above about 5%, passing the limit was not always enough;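 further: 0% = vehicle buffer wells and 100% = reference agonist at full effect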
GALR2 antag = antagonists of human galanin receptor 2 (GALR2); O43603; GALR2-expressing cells, antagonist mode; inhibition, % at 4 µM; actives 0.39% (n = 140,000);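 further: cells stimulated with galanin 1-16 at roughly its EC80; 0% = agonist challenge control and 100% = basal control without agonist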
LYP act = increases human PTPN22 phosphatase activity; Q9Y2R2; recombinant LYP, DiFMUP fluorescence; 0 = plate median, 100 = signal doubled; activation, % at 2 µM; actives 0.11% (n = 96,000);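 active means activation at 2 µM above a set limit, the mean plus 5 SD, cut at about 37% in these data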
Target sequence (Q9Y2R2 whole entry, looked up): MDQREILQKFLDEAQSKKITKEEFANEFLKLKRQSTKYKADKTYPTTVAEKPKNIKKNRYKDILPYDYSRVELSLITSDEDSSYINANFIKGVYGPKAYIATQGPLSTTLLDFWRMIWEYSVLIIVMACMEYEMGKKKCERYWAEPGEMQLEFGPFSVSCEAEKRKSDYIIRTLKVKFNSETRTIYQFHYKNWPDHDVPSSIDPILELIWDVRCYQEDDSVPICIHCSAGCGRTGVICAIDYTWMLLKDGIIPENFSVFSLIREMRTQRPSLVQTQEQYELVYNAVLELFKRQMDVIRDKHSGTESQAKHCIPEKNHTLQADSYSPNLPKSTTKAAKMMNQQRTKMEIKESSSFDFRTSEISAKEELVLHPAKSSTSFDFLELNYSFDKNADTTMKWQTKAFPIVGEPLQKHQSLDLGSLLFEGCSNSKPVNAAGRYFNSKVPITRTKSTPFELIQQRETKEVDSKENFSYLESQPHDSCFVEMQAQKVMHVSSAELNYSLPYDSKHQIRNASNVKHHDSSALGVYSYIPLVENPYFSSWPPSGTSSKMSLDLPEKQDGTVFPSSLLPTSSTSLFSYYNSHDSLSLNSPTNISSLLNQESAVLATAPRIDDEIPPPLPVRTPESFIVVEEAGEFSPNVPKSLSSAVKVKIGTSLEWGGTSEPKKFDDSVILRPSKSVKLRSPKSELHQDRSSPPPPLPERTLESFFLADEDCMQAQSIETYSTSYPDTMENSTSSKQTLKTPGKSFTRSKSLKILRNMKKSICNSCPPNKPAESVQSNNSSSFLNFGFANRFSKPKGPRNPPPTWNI
PTPN22 inh 2 = LYP (human) phosphatase inhibition | Q9Y2R2 | recombinant LYP catalytic domain, DiFMUP fluorescence | inhibition, % at 2 µM | actives 0.21% (n = 96,000);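 active means inhibition at 2 µM at or above a set limit, the screen mean plus 3 SD, cut at about 24% in these data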;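 further: 0% = DMSO with enzyme and 100% = enzyme fully blocked by orthovanadate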
GALR2 ant conf = confirmation of human galanin receptor 2 (GALR2) antagonists; inhibition, % at 4 µM; GALR2-expressing cells, antagonist mode, inhibition; AID 866; shares compounds with GALR2 antag; actives 60% (n = 480);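 further: cells stimulated with galanin at about its EC80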
BLA inh counter = inhibits beta-lactamase reporter in GALR2 antagonist counterscreen; inhibition, % at 4.2 µM; CHO NFAT-BLA reporter, beta-lactamase FRET, thapsigargin-stimulated; shares compounds with GALR2 antag; AID 867; actives 36% (n = 480);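 active means inhibition above the mean inhibition across tested compounds plus 3 SD, cut at about 27% in these data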;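 further: 0% = 500 nM thapsigargin stimulated wells and 100% = unstimulated BSA only wells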
Active calls of the source: *; x = no result given. Unless noted, no stated cut-off is given here; in the data, active means inhibition above about 27%; inactive means the rest.

SMILES	S1P2 agonist	S1P2 antag	GALR2 agonist	GALR2 antag	LYP act	PTPN22 inh 2	GALR2 ant conf	BLA inh counter
N#C/C(=C/c1ccc(-c2ccc(S(N)(=O)=O)cc2)o1)C(=O)Nc1ccccc1	x	x	0	-3	x	x	x	x
CC(=O)SC(C[N+](=O)[O-])c1cn(C(C)=O)c2ccccc12 (stereo not given)	-10	29	-1	35*	-1	1	56*	21
c1ccc2c(N3CCCCC3)nc(N3CCCCC3)nc2c1	-1	2	-4	-4	7	-10	x	x
Nc1nc(Nc2cccc(F)c2)nc2ccccc12	x	x	-1	31*	x	x	24	13
CCN(CC)S(=O)(=O)c1ccc(N/N=C/c2ccc(OC)c(OC)c2OC)nc1	x	x	-1	1	x	x	x	x
C=CCn1c(C)cc(C(=O)Cn2ncc(Cl)c(Cl)c2=O)c1C	x	x	-2	57*	x	x	46*	21
CC(=O)c1c(C)[nH]c(C(=O)OCC(=O)Nc2ccc(Cl)cc2[N+](=O)[O-])c1C	x	x	0	36*	x	x	51*	19
Oc1ccccc1/C=N/Nc1ncc(Br)cn1	x	x	-1	8	x	x	x	x
CCN1CCN(Cc2ccc(NC(=O)CC3Oc4ccc(C)cc4NC3=O)cc2)CC1 (stereo not given)	-6	16	-2	34*	24	-28	2	3
CCOC(=O)C(O)(CC(=O)Nc1cc(F)ccc1C)C(F)(F)F (stereo not given)	-1	7	-2	29*	1	0	8	5
CCCCCc1c(C)c(C#N)c2nc3ccccc3n2c1-n1ccnc1C	1	6	-1	-10	2	-2	x	x
COc1cccc(C(=O)O/N=C/c2ccc(Sc3ccc(C)cc3)nc2)c1	-6	-2	-1	-5	0	1	x	x
CN(C)c1nc(Nc2ccc(Cl)cc2)nc(OCC#N)n1	-5	-8	-2	35*	8	-5	30*	14
O=C(OCC(=O)N1CCN(c2ccccc2)CC1)c1cccc(Cl)c1	-4	17	0	9	1	1	x	x
COc1ccc(Nc2cc(C(=O)NCCCN3CCN(C)CC3)c3ccccc3n2)cc1	-3	12	-2	4	11	-13	x	x
O=C(CCn1[nH]c(=O)c2ccccc2c1=O)N1CCOCC1	-6	-21	-1	15	7	-8	x	x
Cc1ccc(S(=O)(=O)NCC(=O)N(CC(=O)NC2CCCCC2)CC2CCCO2)cc1 (stereo not given)	0	22	-1	-8	-5	6	x	x
O=C(OCn1ncc(Cl)c(Cl)c1=O)c1ccc(F)cc1	-2	80*	-3	91*	-13	15	93*	86*
COc1cc(C(=O)NC(=S)Nc2ccc([N+](=O)[O-])cc2C)cc(OC)c1OC	x	x	-1	50*	x	x	7	4
Cn1c(=N)c(S(=O)(=O)c2ccc(F)cc2)cc2c(=O)n3ccccc3nc21	2	-18	1	-11	13	-13	x	x
c1ccc2c(c1)[nH]c1c(NCC3CCCO3)ncnc12 (stereo not given)	-11	10	0	28*	-1	0	27*	5
O=S(=O)(/C(=C/c1ccc(C(F)(F)F)cc1)c1nc2ccccc2[nH]1)c1ccccc1	x	x	2	38*	x	x	51*	45*
COc1ccc(NC(=O)/C(Cl)=C(/Cl)S(=O)Cc2ccccc2)cn1 (stereo not given)	-7	101*	-3	105*	7	-8	102*	106*
CCOC(=O)N1CCC(N2CCN(S(=O)(=O)c3ccc4ccccc4c3)CC2)CC1	-8	10	-3	0	0	2	x	x
COc1cc(C2NC(=S)NC(O)(C(F)(F)F)C2C(=O)c2cccs2)cc(OC)c1O (stereo not given)	x	x	1	10	x	x	x	x
SMILES	S1P2 agonist	S1P2 antag	GALR2 agonist	GALR2 antag	LYP act	PTPN22 inh 2	GALR2 ant conf	BLA inh counter
NCCCC[C@@H]1NC(=O)c2cc([N+](=O)[O-])cc(I)c2SC[C@@H](C(=O)NCC(N)=O)NC(=O)CNC1=O	x	x	-1	2	x	x	x	x
COc1cc(NC(=O)C2CCCO2)c(OC)cc1Cl (stereo not given)	-2	-4	-2	13	4	-6	x	x
CN(C)c1ccc(C(=O)c2ccc(N(C)C)c3ccccc23)cc1	4	4	1	30*	12	-11	33*	64*
O=C(Nc1ccccc1)c1ccccc1NC(=O)C1CCCCC1	-7	2	-3	2	6	-4	x	x
CCCCCOc1ccc(Br)cc1/C(C)=N/NC1=NCCN1	-6	21	0	28*	-9	7	8	28*
Nc1nnc(SCC(=O)c2ccccc2)s1	-5	-11	-2	0	6	-9	x	x
COc1cccc(C2CC3(CC(C)(C)NC(=S)N3)Oc3cc(O)ccc32)c1 (stereo not given)	x	x	0	1	x	x	x	x
CCCCOCCCNc1ncnc2c1[nH]c1ccccc12	-1	29	-1	47*	7	-4	31*	23
CC(CC(=O)c1cccs1)CC(=O)c1cccs1	-9	15	-4	33*	-6	3	9	5
COc1ccc(OCCNc2cc(Cl)ccc2[N+](=O)[O-])cc1	1	-1	-4	71*	-3	8	11	5
CN1C(=O)C(/C(N)=N/NC(=O)c2ccccc2)C2CC1(C)Oc1ccccc12 (stereo not given)	x	x	-3	-11	x	x	x	x
CCOC(=O)/C(=C\c1cccnc1)C(=O)c1cc(C(C)=O)c(Nc2ccccc2)s1	15	60*	-3	54*	-1	2	79*	71*
COc1cc2c(cc1OC)CN(CC(=O)Nc1ccccc1C#N)CC2	1	4	-2	5	0	0	x	x
COc1cc(NC(=O)COC(=O)Cc2ccc(-c3ccccc3)cc2)cc(OC)c1	x	x	-2	8	x	x	x	x
Cc1sc(NC(=S)NC(=O)CCc2ccccc2)c(C(N)=O)c1C	x	x	4	33*	x	x	28*	36*
COc1ccc(-c2cnnn2-c2ccc(NC(=O)c3ccc(S(=O)(=O)N4CCCCC4)cc3)cc2)cc1OC	x	x	4	4	x	x	x	x
N=c1c(C(=O)NC2CCCC2)cc2c(=O)n3ccccc3nc2n1C1CCCC1	6	-11	3	-9	-4	1	x	x
Cc1cc(C)c2c(N)c(-c3nc4ccccc4[nH]3)sc2n1	4	-10	0	28*	4	-4	25	0
Fc1ccc2[nH]c3c(N4CCN(c5ccccc5)CC4)ncnc3c2c1	x	x	0	23	x	x	x	x
O=[N+]([O-])c1cc(-c2ncccn2)c([N+](=O)[O-])s1	x	x	-1	45*	x	x	55*	26
Cc1cccc2sc(NC(=O)C3CCN(S(=O)(=O)c4cc([N+](=O)[O-])ccc4Cl)CC3)nc12	x	x	-1	27*	x	x	22	21
Cc1cccc(NC(=O)/C=C/c2ccc([N+](=O)[O-])s2)c1	x	x	0	32*	x	x	46*	47*
CC(C)OC(=O)c1cc2ccccc2[nH]1	-5	-23	-2	0	2	-3	x	x

Screens deposited in PubChem by several laboratories.
